Screens: PubChem, The Scripps Research Institute Molecular Screening Center
Fam108B counter: Fam108B inhibition, counter-screen for RBBP9 inhibitors. recombinant Fam108B, FP-Rh probe fluorescence polarization. inhibition, % at 9.51 µM. actives 0.33% (n = 300,000);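 active means inhibition above the screen mean inhibition plus 3 SD, computed separately per campaign, cut at about 18% in these data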;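 further: inhibitors lower polarization as less probe binds the enzyme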
PAFAH1B3 FP inh: blocks human PAF acetylhydrolase 1B catalytic subunit 3; Q15102; recombinant PAFAH1B3, FP-rhodamine probe, fluorescence polarization; inhibition, % at 3.39 µM; actives 0.28% (n = 340,000);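 active means inhibition above the screen-wide average of all tested compounds plus 3 SD, cut at about 25% in these data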
Target sequence (Q15102 whole entry, looked up): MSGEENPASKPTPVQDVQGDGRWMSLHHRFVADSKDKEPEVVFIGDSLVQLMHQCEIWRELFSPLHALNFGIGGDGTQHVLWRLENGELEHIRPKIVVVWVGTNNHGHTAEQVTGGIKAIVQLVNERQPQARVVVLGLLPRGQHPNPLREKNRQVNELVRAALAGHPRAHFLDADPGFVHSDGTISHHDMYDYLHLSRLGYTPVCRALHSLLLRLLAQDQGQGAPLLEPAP
PME-1 primary: blocks human protein phosphatase methylesterase 1; Q9Y570; recombinant PME-1, FP-Rh probe fluorescence polarization; inhibition, % at 5.9 µM; actives 0.53% (n = 320,000);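 active means inhibition above the campaign mean of all compounds plus 3 SD, cut at about 26% in these data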;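 further: competitive labeling of PME-1 active site by serine hydrolase directed probe; inhibitors block probe labeling so polarization falls and inhibition rises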
Target sequence (Q9Y570 whole entry, looked up): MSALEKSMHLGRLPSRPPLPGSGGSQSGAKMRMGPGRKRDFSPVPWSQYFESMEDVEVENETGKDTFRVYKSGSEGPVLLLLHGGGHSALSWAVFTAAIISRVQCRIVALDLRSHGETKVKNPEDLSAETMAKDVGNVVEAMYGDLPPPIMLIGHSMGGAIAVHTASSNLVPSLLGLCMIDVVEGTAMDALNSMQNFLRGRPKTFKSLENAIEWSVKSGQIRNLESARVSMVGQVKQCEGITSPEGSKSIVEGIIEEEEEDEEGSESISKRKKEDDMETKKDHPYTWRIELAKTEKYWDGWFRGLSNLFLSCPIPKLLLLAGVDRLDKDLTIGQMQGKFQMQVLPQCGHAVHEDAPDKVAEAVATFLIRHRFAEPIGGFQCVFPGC
PAFAH2 FP inh: inhibitors of human PAFAH2; AID 492956; recombinant PAFAH2, FP-rhodamine activity probe, fluorescence polarization; actives 0.99% (n = 340,000); inhibition, % at 3.39 µM;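 active means inhibition above the mean over all tested compounds plus 3 SD, cut at about 30% in these data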;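 further: inhibitors block probe labeling of enzyme so polarization drops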
PAFAH1B2 inh: PAFAH1B2 (human) inhibition; P68402; recombinant PAFAH1B2, FP-rhodamine activity probe, fluorescence polarization; inhibition, % at 3.39 µM; actives 1.2% (n = 340,000); AID 492953;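 active means inhibition above the mean of all tested compounds plus 3 SD, cut at about 24% in these data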
pPAFAH inh: pPAFAH (human) enzyme inhibition | Q13093 | inhibition, % at 3.39 µM | actives 1.5% (n = 330,000) | recombinant pPAFAH, FP-rhodamine probe fluorescence polarization | AID 463082;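 active means inhibition above the mean inhibition across the screen plus 3 SD, cut at about 25% in these data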;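 further: inhibitors block binding of the rhodamine activity-based probe so polarization drops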
pPAFAH FP conf: confirmation of human plasma PAF acetylhydrolase (pPAFAH) inhibitors; shares compounds with pPAFAH inh; recombinant pPAFAH, FP-Rh probe fluorescence polarization; inhibition, % at 3.39 µM; actives 72% (n = 2,300); AID 463230;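 active means mean inhibition of the triplicate above the hit cutoff set for the earlier primary screen, cut at about 25% in these data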
A number is an active result. Rows were chosen to be rich in hits. Some 2.8% of all compounds tested hit in one or more screens of this group.

Screening O=C(c1ccccc1)c1ccc(OC(=O)N2CCOCC2)cc1 returned Fam108B counter inactive, PAFAH1B3 FP inh inactive, PME-1 primary inactive, PAFAH2 FP inh 35, PAFAH1B2 inh inactive, pPAFAH inh 52 and pPAFAH FP conf 53.
For COc1ccccc1C(=O)CN1C(=O)NC2(CCc3ccccc32)C1=O (centres undefined) the results were Fam108B counter inactive, PAFAH1B3 FP inh inactive, PME-1 primary inactive, PAFAH2 FP inh inactive, PAFAH1B2 inh inactive and pPAFAH inh inactive.
Screening Cc1csc(=Nc2ccc(S(=O)(=O)N3CCOCC3)cc2)n1Cc1ccco1 returned Fam108B counter inactive, PAFAH1B3 FP inh inactive, PME-1 primary inactive, PAFAH2 FP inh inactive, PAFAH1B2 inh inactive, pPAFAH inh 46 and pPAFAH FP conf inactive.
For S=c1[nH]nc(-c2cc(-c3ccccc3)n[nH]2)n1/N=C/c1ccc(Br)s1 the results were Fam108B counter inactive, PAFAH1B3 FP inh inactive, PME-1 primary inactive, PAFAH2 FP inh inactive, PAFAH1B2 inh inactive, pPAFAH inh 54 and pPAFAH FP conf 70.
For O=C1CC(=O)N(Cc2ccco2)C(=S)N1 the results were Fam108B counter inactive, PAFAH1B3 FP inh inactive, PME-1 primary inactive, PAFAH2 FP inh inactive, PAFAH1B2 inh inactive, pPAFAH inh 41 and pPAFAH FP conf inactive.
Nc1ccc(N2CCN(CCCCN3C(=O)C4CCCN4C3=O)CC2)cc1 (centres undefined) was read as Fam108B counter inactive, PAFAH1B3 FP inh inactive, PME-1 primary inactive, PAFAH2 FP inh inactive, PAFAH1B2 inh inactive, pPAFAH inh 70 and pPAFAH FP conf inactive.
For COc1ccc(Cn2c(-c3ccccc3C)nc3c(c(=O)c4ccccc4n3C)c2=O)cc1 the results were Fam108B counter inactive, PAFAH1B3 FP inh inactive, PME-1 primary inactive, PAFAH2 FP inh inactive, PAFAH1B2 inh inactive and pPAFAH inh inactive.
Screening O=C1CCCC(O)=C1N=Nc1c(Cl)cc(C(F)(F)F)cc1Cl returned Fam108B counter inactive, PAFAH1B3 FP inh 37, PME-1 primary inactive, PAFAH2 FP inh 64, PAFAH1B2 inh 35, pPAFAH inh 39 and pPAFAH FP conf inactive.
For CN(C)C(=O)CCc1ccc2c3c([nH]c2c1)[C@]1(C)[C@@H](C(=O)N2CCCCC2)C[C@H](CC(=O)NCCN2CCOCC2)C(=O)N1CC3 the results were PAFAH1B3 FP inh inactive, PAFAH2 FP inh inactive, PAFAH1B2 inh inactive and pPAFAH inh inactive.
Screening CCCC(=O)NC(c1cccs1)c1cc([N+](=O)[O-])c2cccnc2c1O (centres undefined) returned Fam108B counter inactive, PAFAH1B3 FP inh inactive, PME-1 primary inactive, PAFAH2 FP inh inactive, PAFAH1B2 inh inactive, pPAFAH inh 68 and pPAFAH FP conf 73.
For CCN(CC)S(=O)(=O)c1ccc(C(=O)NNC(=O)c2csc(N3CCOCC3)n2)cc1 the results were Fam108B counter inactive, PAFAH1B3 FP inh inactive, PME-1 primary inactive, PAFAH2 FP inh inactive, PAFAH1B2 inh inactive, pPAFAH inh 48 and pPAFAH FP conf inactive.
For NS(=O)(=O)c1ccc(CNC(=O)Cc2cccs2)cc1 the results were Fam108B counter inactive, PAFAH1B3 FP inh inactive, PME-1 primary inactive, PAFAH2 FP inh inactive, PAFAH1B2 inh inactive, pPAFAH inh 35 and pPAFAH FP conf inactive.
Screening Cc1ccc(C(=O)OCC(=O)NCCC2=CCCCC2)cc1N returned Fam108B counter inactive, PAFAH1B3 FP inh inactive, PME-1 primary inactive, PAFAH2 FP inh inactive, PAFAH1B2 inh inactive and pPAFAH inh inactive.
For CN(CCc1ccccn1)C(=O)CCC1CCCN(C(=O)c2cccc(N(C)C)c2)C1 (centres undefined) the results were Fam108B counter inactive, PAFAH1B3 FP inh inactive, PME-1 primary inactive, PAFAH2 FP inh inactive, PAFAH1B2 inh inactive and pPAFAH inh inactive.
`NC1=C(Cl)C(=O)c2ccccc2C1=O` gave PAFAH1B3 FP inh inactive, PAFAH2 FP inh inactive and PAFAH1B2 inh inactive.
Cc1ccc(S(=O)(=O)N2CCN(C(=O)c3cc4c(s3)CCCC4)CC2)cc1 was read as PAFAH1B3 FP inh inactive, PME-1 primary inactive, PAFAH2 FP inh inactive, PAFAH1B2 inh inactive and pPAFAH inh inactive.
`CCCCOC(=O)N1CCOCCOCCN(C(=O)OCCCC)CCOCCOCC1` gave Fam108B counter inactive, PAFAH1B3 FP inh inactive, PME-1 primary inactive, PAFAH2 FP inh inactive, PAFAH1B2 inh inactive, pPAFAH inh 35 and pPAFAH FP conf 26.
For CCCCN(C)C(=O)C1CCN(Cc2cccc(OCc3ccccc3)c2)CC1 the results were Fam108B counter inactive, PAFAH1B3 FP inh inactive, PME-1 primary inactive, PAFAH2 FP inh inactive, PAFAH1B2 inh inactive and pPAFAH inh inactive.
Screening Cc1nn(-c2ccccc2)c2sc(-c3n[nH]c(=S)o3)cc12 returned Fam108B counter inactive, PAFAH1B3 FP inh inactive, PME-1 primary 39, PAFAH2 FP inh inactive, PAFAH1B2 inh inactive, pPAFAH inh 52 and pPAFAH FP conf 69.
`O=c1nc2onnc2c(C=NO)[nH]1` gave PAFAH1B3 FP inh inactive, PAFAH2 FP inh inactive and PAFAH1B2 inh inactive.
Screening CCN(CC)S(=O)(=O)c1cccc(-c2n[nH]c(=S)n2Cc2ccccc2)c1 returned Fam108B counter inactive, PAFAH1B3 FP inh inactive, PME-1 primary inactive, PAFAH2 FP inh inactive, PAFAH1B2 inh inactive and pPAFAH inh inactive.
Screening CCn1c(SCC(=O)c2ccc(O)c(O)c2)nnc1-c1ccc(C)cc1 returned Fam108B counter inactive, PAFAH1B3 FP inh inactive, PME-1 primary inactive, PAFAH2 FP inh 45, PAFAH1B2 inh inactive, pPAFAH inh 43 and pPAFAH FP conf 72.
Screening Cc1cc(NC(=O)c2ccc(NC(=O)C(C)C)cc2)no1 returned Fam108B counter inactive, PAFAH1B3 FP inh inactive, PME-1 primary inactive, PAFAH2 FP inh inactive, PAFAH1B2 inh inactive, pPAFAH inh 41 and pPAFAH FP conf inactive.
Screening Cc1cc(C(=O)CCl)c(C)n1CCc1ccccc1 returned Fam108B counter inactive, PME-1 primary inactive, pPAFAH inh 54 and pPAFAH FP conf inactive.
Screening COc1ccc(-c2n[nH]c(=S)n2Cc2ccccc2)cc1 returned Fam108B counter inactive, PAFAH1B3 FP inh inactive, PME-1 primary inactive, PAFAH2 FP inh inactive, PAFAH1B2 inh inactive and pPAFAH inh inactive.
COc1ccc(S(=O)(=O)Nc2c(C)n(C)n(-c3ccccc3)c2=O)c(Cl)c1Cl was read as Fam108B counter inactive, PAFAH1B3 FP inh inactive, PME-1 primary inactive, PAFAH2 FP inh inactive, PAFAH1B2 inh inactive, pPAFAH inh 62 and pPAFAH FP conf inactive.
`NS(=O)(=O)c1ccc(NC(=O)COC(=O)COc2ccc(Br)cc2)cc1` gave Fam108B counter inactive, PAFAH1B3 FP inh inactive, PME-1 primary inactive, PAFAH2 FP inh inactive, PAFAH1B2 inh inactive and pPAFAH inh inactive.
`CCOC(=O)c1cc(C#N)c(SCC(=O)OC)[nH]c1=O` gave Fam108B counter inactive, PAFAH1B3 FP inh inactive, PME-1 primary inactive, PAFAH2 FP inh inactive, PAFAH1B2 inh inactive, pPAFAH inh 35 and pPAFAH FP conf inactive.
Oc1ccccc1C=Nc1cccc2ccccc12 was read as Fam108B counter inactive, PAFAH1B3 FP inh inactive, PME-1 primary inactive, PAFAH2 FP inh inactive, PAFAH1B2 inh inactive and pPAFAH inh inactive.
